Assay outcomes deposited in PubChem by National Center for Advancing Translational Sciences (NCATS).
NS1 function inh = inhibitors of influenza NS1 protein function; Potency, µM (top dose mostly 46.1 µM), without a hit: top-dose activity, positive = more growth; 0.4% of 270,000 active; calls by dose curve; also: actives are rising curves; nearly all actives have a fitted effect of over 50% in size
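S. cerevisiae expressing influenza A NS1, grown in glucose, washed, then diluted 1:100 into pH 6.0 -URA galactose medium with 23 nl compound. Growth recovery read as OD600; NS1-free strain serves as control.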
HCV inhibitor = inhibitors of hepatitis C virus infection | Huh7.5.1 HCVcc-Cre infection, luciferase reporter, 44 h | Potency, µM (titrated, usually from 41.8 µM), inactives show at the highest dose activity change, negative = inhibition, usual class: inhibitors | 3.4% of 340,000 active; also: % is scaled to controls: 0 for no effect and ±100 for the full control effect
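1,000 cells/well; 4 h culture; + compound; + HCVcc-Cre (~0.5 moi); 44 h; luciferase substrate, RT 15 min; read 15 sec.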
Pf growth 48h = inhibits P. falciparum growth in the first generation, 48 h | AID 504832 | 5.9% of 310,000 active | Potency, µM (highest dose often 28.7 µM), inactives show at the top dose activity change, negative = inhibition, usual class: inhibitors | P. falciparum luciferase growth in erythrocytes, 48 h; also: % is scaled to controls: 0 for no effect and ±100 for the full control effect
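In quantitative HTS format, infected erythrocytes bearing luciferase-reporter parasites were treated for a single generation at 37 C. Luminescence after adding detection reagent served as the growth measure.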
Vaccinia Venus = vaccinia inhibition (Venus reporter). 0.46% of 330,000 active. Potency, µM (series often up to 36.5 µM), without a hit: at the top dose activity change, negative = inhibition, hits mostly inhibitors. Vaccinia virus Venus reporter expression, fluorescence; calls by dose curve; tested in A549 cells; also: % is scaled to controls: 0 for no effect and ±100 for the full control effect; nearly all actives have a fitted effect of over 30% in size
VACV mCherry inh = inhibitors of vaccinia virus infection (mCherry reporter signal); Vaccinia virus mCherry reporter infection, fluorescence; Potency, µM (top dose mostly 36.5 µM), for inactives: at the highest dose activity change, negative = inhibition, actives largely listed as inhibitors; 0.63% of 310,000 active; calls by dose curve; tested in A549 cells; also: % is scaled to controls: 0 for no effect and ±100 for the full control effect; nearly all actives have a fitted effect of over 35% in size
Pf growth 96h = P. falciparum growth inhibition at 96 hours; P. falciparum luciferase reporter growth, 96 h; Potency, µM (doses to about 28.7 µM), for the others: at the top dose activity change, negative = inhibition, hits mostly inhibitors; 6.9% of 320,000 active; AID 504834; also: % is scaled to controls: 0 for no effect and ±100 for the full control effect
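Erythrocytes infected with luciferase-expressing P. falciparum were dispensed at 2% hematocrit and 0.05% parasitemia (final), then incubated with compounds 96 hours at 37 C in 5% CO2. Luminescence after detection reagent addition reported growth.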
Numbers without * were called inactive; i = inactive; ? = inconclusive; / = no result shown; [ ] = remark or other dose. Shown are actives, neighbours in structure and some others; about 11% of the full set was active somewhere. Unless noted, calls follow the shape of the dose curve; as a rule, active = well fitted inhibition curve with a large enough effect; inconclusive = small, poorly fitted or top-dose-only effect, or another doubt; inactive = no such curve, though single readings can be large or run the other way. Potency is read from the fitted curve at half-maximal effect.

SMILES	NS1 function inh	HCV inhibitor	Pf growth 48h	Vaccinia Venus	VACV mCherry inh	Pf growth 96h
Cn1c(SCC(=O)c2ccccc2)nnc1-c1cccnc1	-6.2%	-2.3%	?	/	/	13.9%
OCCNc1nc2ccccc2n1CCN1CCCCC1	-2.9%	12.7%	-5.6%	-11.9%	-11.4%	-18.7%
CCc1cccc(NC(=O)C2CCCN(c3ncnc4c3nc3n4CCCCC3)C2)c1 (stereo not drawn)	-80.8%	11.2µM*	?	?	i	?
COC(=O)c1ccc(NC(=O)C2CCN(C(=O)Nc3ccccc3)CC2)cc1	/	?	?	/	/	4.65µM*
Cc1ccc(NC(=O)C2CCN(c3ncnc4c3nc3n4CCCCC3)CC2)nc1	-26.8%	12.6µM*	-12.3%	/	/	61.4%
Cc1nnc(SCC(=O)NCc2ccc3c(c2)OCO3)[nH]c1=O	-12.9%	-23.1%	37.4%	-9.5%	2.2%	0.262µM*
Cc1cc2c(cc1S(=O)(=O)C(C)CC(=O)NCc1ccco1)OCC(=O)N2 (stereo not drawn)	-1.2%	16.9%	29.6%	-7.6%	-13.9%	-18.8%
COCCCn1c(=O)c2ccccc2n(Cc2cc(C(=O)OC)ccc2OC)c1=O	0.8%	-3.1%	7.38µM*	/	/	14.9%
Cc1cc(Br)ccc1OCCCCNC(C)(C)C	-9.0%	12.6µM*	?	-23.2%	?	?
CC(C)(C)c1ccc(C(=O)Nc2ccc(Oc3cccnc3)nc2)cc1	-2.1%	2.82µM*	?	?	-24.2%	?
CN(CC(=O)Nc1ccc(Cl)c(C(F)(F)F)c1)C(=O)CCNC(=O)c1ccco1	/	-21.4%	10.4µM*	-14.2%	-2.6%	-25.1%
Cn1c(=O)c2[nH]c(SCc3cccnc3)nc2n(C)c1=S	/	12.2%	/	-4.4%	i	/
COc1ccc(OC)c(CCNC(=O)c2ccc(CS(=O)Cc3ccc(Cl)cc3)o2)c1 (stereo not drawn)	-17.7%	10µM*	3.8%	/	/	?
Cn1c(CN2CCCCC2)nc2cc(NC(=O)c3ccccc3)ccc21	-11.1%	-26.1%	?	-12.7%	?	/
Cc1ccc(C2=NN=C(NC(=O)CSc3nnc4c5ccccc5n(C)c4n3)SC2)cc1	6.2%	?	3.29µM*	-13.6%	i	18.2%
N#CC1=C(N)Oc2n[nH]c(-c3ccc(F)cc3)c2C1c1ccncc1 (stereo not drawn)	3.2%	6.8%	-11.4%	3.3%	-7.0%	124.5%
Cc1cccc(-c2nnc(SCC(=O)N3c4ccccc4CCc4ccccc43)n2C)c1	-3.8%	?	?	-9.7%	-11.4%	5.1%
CCOc1ccc(C(=O)CSc2nnc(C3CC3)n2C)cc1	-2.8%	?	1.4%	-8.6%	i	-35.6%
COc1ccc(N(CC(=O)NCCSc2ccccc2)S(=O)(=O)c2ccccc2)cc1OC	0.0%	?	3.0%	/	/	35.3%
COC(=O)[C@H](CC(C)C)NS(=O)(=O)c1ccc(F)cc1Br	/	/	/	-2.6%	i	/
Cc1ccc(Cn2ccc(=O)c(OCc3ccccc3)c2C)cc1	1.5%	-1.0%	/	-8.5%	-17.7%	23.2%
CC(=O)c1c(C)[nH]c(C(=O)NCc2ccccc2Cl)c1C	5.3%	12.6µM*	?	/	/	/
COc1ccc(CCC(=O)Nc2ccc(S(=O)(=O)N3CCOCC3)cc2)cc1	7.2%	-19.4%	-17.6%	-4.3%	-23.6%	230.6%
CC(NC(=O)CN(c1cccc(C(F)(F)F)c1)S(C)(=O)=O)c1ccccc1 (stereo not drawn)	-4.3%	-13.0%	?	/	/	1.17µM*
Cc1cccc(C)c1NC(=O)CSc1nnc(-c2ccoc2C)n1C	2.8%	0.2%	-0.4%	-3.4%	i	9.28µM*
CCc1ccc(-n2c(=O)c3c(C)c(C(=O)N(C)C)sc3n(CC(=O)Nc3cc(Cl)ccc3C)c2=O)cc1	/	/	/	-1.5%	-4.8%	/
Cc1ccccc1NS(=O)(=O)c1cc(C(=O)Nc2cccc([N+](=O)[O-])c2)ccc1C	4.5%	?	?	11.2µM*	?	-14.2%
CC(NC(=O)CN(C)Cc1cccs1)c1ccccc1 (stereo not drawn)	/	20.2%	?	-8.6%	i	39.3%
